Values joined by “and” are separate entries in the source; they are usually repeats but may differ in a detail not shown here. Equal values may be shown once. Records with an inconclusive call do not appear. More than one record can exist for a structure, and the calls need not agree. Active and inactive are the calls of the source. Unless noted, calls come from the whole dose curve; as a rule, active = well fitted curve in the direction sought with a large enough effect in the repeat runs; inconclusive = weak or mixed curves; inactive = no such curve, though single readings can be large; an effect the other way counts as inactive or inconclusive.
Tests used:
[1] = qHTS assay to identify small molecule antagonists of the estrogen related receptor (ERR) signaling pathway from Tox21 library - cell viability counter screen (AID 1224834); note: nearly all actives have a fitted effect of over 30% in size
Outline: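 Compounds in DMSO were pinned onto ERR cells that had been incubated for 6 h, and the plates were held at 37 C for 17.5 h. CellTiter-Fluor reagent was then added and fluorescence was measured after 30 min.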

[2] = target: Luciferin 4-monooxygenase (Photinus pyralis) (UniProt P08659); test: qHTS assay to identify small molecule inhibitors of firefly luciferase (AID 1224835); note: nearly all actives have a fitted effect of over 25% in size; note: potency is the fitted concentration of half-maximal effect
Sequence of Luciferin 4-monooxygenase (Photinus pyralis) (P08659 whole entry, looked up): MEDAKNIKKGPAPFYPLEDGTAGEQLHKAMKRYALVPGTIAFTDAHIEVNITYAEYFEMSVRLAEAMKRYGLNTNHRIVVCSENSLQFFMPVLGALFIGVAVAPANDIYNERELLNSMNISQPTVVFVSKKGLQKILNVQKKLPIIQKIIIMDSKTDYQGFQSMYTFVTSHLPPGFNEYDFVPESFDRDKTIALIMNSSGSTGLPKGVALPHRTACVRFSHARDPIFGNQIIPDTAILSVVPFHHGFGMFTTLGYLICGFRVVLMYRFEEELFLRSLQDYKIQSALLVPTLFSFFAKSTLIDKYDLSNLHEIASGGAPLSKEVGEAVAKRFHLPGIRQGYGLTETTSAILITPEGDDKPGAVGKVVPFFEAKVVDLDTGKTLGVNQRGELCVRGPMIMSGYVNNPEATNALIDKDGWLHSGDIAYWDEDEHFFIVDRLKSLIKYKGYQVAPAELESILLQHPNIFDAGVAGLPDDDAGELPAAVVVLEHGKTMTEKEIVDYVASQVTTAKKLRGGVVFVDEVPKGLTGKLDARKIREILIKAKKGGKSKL
Outline: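 Quantitative HTS format; KM concentrations of both substrates. Purified P. pyralis FLuc activity quantified from luminescence images.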

[3] = qHTS assay to identify small molecule agonists of the constitutive androstane receptor (CAR) signaling pathway - cell viability counter screen (AID 1224836); note: nearly all actives have a fitted effect of over 45% in size
Outline: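 Double-stable HepG2 hepatoma cells (hCAR plus CYP2B6-2.2kb) are treated for 23 h at 37 C with test compounds in 15-point concentration series. PK11195 at 0.75 uM final is co-added. Cell viability is quantified by CellTiter-Fluor.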

[4] = qHTS assay to identify small molecule antagonists of the constitutive androstane receptor (CAR) signaling pathway - cell viability counter screen (AID 1224837); note: nearly all actives have a fitted effect of over 45% in size
Outline: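 Cells are seeded, rested 4 hr at 37 C/5% CO2, dosed with compound (15-point series) and 50 nM CITCO, incubated a further 23 hr, and then CellTiter-Fluor reagent is added before fluorescence is read. The line is HepG2 with stable hCAR and CYP2B6-2.2kb.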

[5] = target: Nuclear receptor subfamily 1 group I member 3 (Homo sapiens) (UniProt Q14994); test: qHTS assay to identify small molecule antagonists of the constitutive androstane receptor (CAR) signaling pathway (AID 1224838);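 note: HepG2 cells stably expressing hCAR with CYP2B6 luciferase reporter stimulated by CITCO; nearly all actives have a fitted effect of over 40% in size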
Sequence of Nuclear receptor subfamily 1 group I member 3 (Homo sapiens) (Q14994 whole entry, looked up): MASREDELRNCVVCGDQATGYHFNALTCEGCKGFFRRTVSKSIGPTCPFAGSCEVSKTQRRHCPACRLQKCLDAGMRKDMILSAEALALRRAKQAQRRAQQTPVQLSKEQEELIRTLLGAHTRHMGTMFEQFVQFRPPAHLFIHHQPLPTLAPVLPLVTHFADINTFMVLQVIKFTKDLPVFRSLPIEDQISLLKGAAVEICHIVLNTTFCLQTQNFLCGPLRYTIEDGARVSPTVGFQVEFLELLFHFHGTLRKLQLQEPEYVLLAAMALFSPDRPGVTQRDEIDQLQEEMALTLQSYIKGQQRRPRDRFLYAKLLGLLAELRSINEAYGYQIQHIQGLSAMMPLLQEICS
Outline: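 Luminescence from a CYP2B6-2.2kb promoter reporter in hCAR-expressing HepG2 cells reflects CAR signaling. Cells received compounds at 15 concentrations and 50 nM CITCO (final), then incubated 24 h at 37 C/5% CO2.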

[6] = target: Nuclear receptor subfamily 1 group I member 3 (Homo sapiens) (UniProt Q14994); test: qHTS assay to identify small molecule agonists of the constitutive androstane receptor (CAR) signaling pathway (AID 1224839); note: nearly all actives have a fitted effect of over 15% in size; note: potency is the fitted concentration of half-maximal effect;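 for activation: HepG2 cells stably carrying human CAR and a CYP2B6 luciferase reporter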
Outline: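 Readout: firefly luciferase luminescence via ONE-Glo. System: HepG2 double-stable for hCAR and CYP2B6-2.2kb. Conditions: 15-point compound titration, PK11195 at 0.75 uM final, 24 h incubation.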

[7] = qHTS assay to identify small molecule antagonists of the estrogen related receptor signaling pathway with the pleiotropic PPARgamma coactivator (PGC) from Tox21 10K library - cell viability counter screen (AID 1224840; active = well fitted cell-killing curve with a large enough effect in the repeat runs, not every such curve was filed as active; note: nearly all actives have a fitted effect of over 40% in size)
Outline: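 Cell viability is measured by CellTiter-Fluor fluorescence in PGC/ERR cells that receive compounds after a 6-hour attachment period and are then incubated 17.5 hours at 37 C.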

[8] = qHTS assay to identify small molecule antagonists of the estrogen related receptor signaling pathway with the pleiotropic PPARgamma coactivator (PGC) from Tox21 10K library (AID 1224841; call rule not given here; note: actives are mostly falling curves and most rising ones were filed inactive; nearly all actives have a fitted effect of over 50% in size)
Outline: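 Cells stably carrying the PGC/ERR reporter, seeded at 2,000 per well, received pin-transferred compounds 6 h post-plating. Exposure lasted 18 h at 37 C. Signal: One-Glo luminescence.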

[9] = qHTS assay to identify small molecule agonists of the estrogen related receptor signaling pathway with the pleiotropic PPARgamma coactivator (PGC) from Tox21 10K library (AID 1224842); note: nearly all actives have a fitted effect of over 15% in size
Outline: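 PGC/ERR reporter cells (NTP line) were seeded 2,000 per well, rested 6 h at 37 C/5% CO2, then pin-dosed with compounds in DMSO for 18 h at 37 C; luciferase read by One-Glo luminescence after 30 min at room temperature.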

[10] = target: Thyrotropin receptor (Homo sapiens) (UniProt P16473); test: qHTS assay to identify small molecule agonists of the thyroid stimulating hormone receptor (TSHR) signaling pathway (AID 1224843; calls by dose curve; note: nearly all actives have a fitted effect of over 45% in size)
Sequence of Thyrotropin receptor (Homo sapiens) (P16473 whole entry, looked up): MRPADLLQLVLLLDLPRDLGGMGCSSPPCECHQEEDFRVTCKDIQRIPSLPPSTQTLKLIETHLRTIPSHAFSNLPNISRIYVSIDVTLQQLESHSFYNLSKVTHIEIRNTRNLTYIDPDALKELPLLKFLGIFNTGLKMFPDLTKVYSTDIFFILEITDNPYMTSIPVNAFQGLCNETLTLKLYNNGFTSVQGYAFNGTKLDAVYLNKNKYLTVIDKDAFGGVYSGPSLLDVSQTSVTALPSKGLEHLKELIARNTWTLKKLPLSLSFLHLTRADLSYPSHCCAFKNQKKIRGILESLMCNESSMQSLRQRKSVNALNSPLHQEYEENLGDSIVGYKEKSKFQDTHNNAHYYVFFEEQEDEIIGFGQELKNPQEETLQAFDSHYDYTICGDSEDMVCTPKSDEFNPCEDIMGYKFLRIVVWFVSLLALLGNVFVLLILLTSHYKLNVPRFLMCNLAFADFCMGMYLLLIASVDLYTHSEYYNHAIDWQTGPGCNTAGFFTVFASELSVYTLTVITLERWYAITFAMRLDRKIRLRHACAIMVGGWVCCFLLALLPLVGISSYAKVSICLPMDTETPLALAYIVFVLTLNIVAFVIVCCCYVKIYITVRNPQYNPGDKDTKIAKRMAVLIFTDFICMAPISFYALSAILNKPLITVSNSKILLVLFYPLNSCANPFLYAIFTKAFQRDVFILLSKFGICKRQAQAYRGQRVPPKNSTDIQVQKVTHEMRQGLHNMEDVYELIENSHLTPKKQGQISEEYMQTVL
Outline: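 Using 15 concentrations per compound in triplicate, cAMP production was monitored in TSHR-HEK293 cells after 30 min compound incubation at RT; HTRF reagents followed, with fluorescence intensity recorded after 1 h.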

[11] = qHTS assay to identify small molecule agonists of the hypoxia (HIF-1) signaling pathway - cell viability counter screen (AID 1224844; calls by dose curve; note: nearly all actives have a fitted effect of over 50% in size)
Outline: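 Viability counter screen: HRE-bla ME-180 cells plated 5 hrs before compound addition, treated 17 hrs at 37C and 5% CO2, then CellTiter-Glo added after the FRET reporter read; luminescence after 30 min.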

[12] = qHTS assay to identify small molecule agonists of H2AX (AID 1224845; active = well fitted activation curve with a large enough effect in the signal ratio in the repeat runs, not every such curve was filed as active; the % refers to the signal ratio)
Outline: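 Wild-type CHO-K1 cells plated overnight, then exposed 3 hr at 37C to compounds at 15 concentrations (0.76% DMSO). Lysed, then HTRF anti-pH2AX(S139)-cryptate/anti-H2AX-d2 detection after 24 hr at room temperature; emissions 665 and 620 nm.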

[13] = qHTS assay to identify small molecule agonists of the hypoxia (HIF-1) signaling pathway (AID 1224846; active = well fitted activation curve with a large enough effect in the signal ratio in the repeat runs, not every such curve was filed as active; the % refers to the signal ratio)
Outline: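 Agonist mode reporter screen. ME-180 cells stably expressing bla under HRE control received test compounds in DMSO for 17 hrs (37C, 5% CO2), and beta-lactamase activity was then detected with the CCF4-AM FRET substrate.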

[14] = qHTS assay to identify small molecule agonists of H2AX - cell viability counter screen (AID 1224847; calls by dose curve; note: top concentration of the series differs between compounds; nearly all actives have a fitted effect of over 30% in size)
Outline: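 For this counter screen, overnight-attached CHO-K1 cells received test compounds (15 concentrations, 0.76% DMSO final); 3 hr later at 37C, CellTiter-Glo reagent was added and luminescence recorded after 30 min at room temperature.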

[15] = qHTS assay to identify small molecule antagonists of the estrogen related receptor (ERR) signaling pathway from Tox21 library (AID 1224848); note: nearly all actives have a fitted effect of over 50% in size
Outline: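 Tox21 10K compounds in DMSO tested for ERR pathway antagonism in NTP's ERR cell line; 18 h, 37 C exposure; ONE-Glo luminescence.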

[16] = qHTS assay to identify small molecule agonists of the estrogen related receptor (ERR) signaling pathway from Tox21 library (AID 1224849; calls by dose curve; note: nearly all actives have a fitted effect of over 15% in size); conditions: ERR reporter cell line, ONE-Glo luciferase, 18 h; at 92.4 µM (top of the series) unless noted
Outline: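 Quantitative HTS in agonist format: NTP ERR cell line, compounds transferred in DMSO after 6 h plating, 18 h incubation at 37 C, ONE-Glo luminescence endpoint.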

[17] = qHTS RealTime-Glo MT Cell Viability Assay in HepG2 cells - 24 hour (AID 1224867); note: nearly all actives have a fitted effect of over 50% in size
Outline: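 HepG2 suspension premixed with RealTime-Glo reagents is plated at 600 cells per well and left 5 h at 37 C/5% CO2. Compounds in DMSO then go in, and bioluminescence reflecting viable cell number is recorded over 40 h.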

[18] = qHTS RealTime-Glo MT Cell Viability Assay in HEK293 cells - 32 hour (AID 1224868)
Outline: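 Reads taken at 0, 8, 16, 24, 32 and 40 h from the same wells. HEK293 cells (600/well) carried RealTime-Glo reagents from seeding, with compound added after a 5 h settle at 37 C.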

[19] = A CellTox Green Cytotoxicity Assay to monitor cytotoxicity in HEK293 cells - 0 hour (AID 1224869); note: nearly all actives have a fitted effect of over 50% in size
Outline: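 Dead-cell fluorescence measured kinetically: asymmetric cyanine dye, HEK293, 600 cells/well, 5 h settle, 23 nL cpd/DMSO, 37 C, reads 0–40 h every 8 h.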
% is set by controls: 0 for no effect and ±100 for the full control effect.

COC(=O)c1ccccc1CS(=O)(=O)NC(=O)Nc1nc(OC)cc(OC)n1
inactive: Potency [1] | Potency [2] | Potency [3] | Potency [4] | Potency [5] | Potency [6] | Potency [7] | Potency [8] | Potency [9] | Potency [10] | Potency [11] | outcome [12] | outcome [13] | Potency [14] | Potency [15] | activity change, positive = activation [16] -0.138% | Potency [17] | Potency [18] | outcome [19]

CN(CCO)CCO
inactive: Potency [1] | Potency [2] | Potency [3] | Potency [4] | Potency [5] | Potency [6] | Potency [7] | Potency [10] | Potency [11] | outcome [12] | outcome [13] | Potency [14] | Potency [17] | Potency [18] | outcome [19]

CCOC(=O)C(SP(=S)(OC)OC)c1ccccc1 (centres undefined)
inactive: Potency [1] | Potency [2] | Potency [3] | Potency [4] | Potency [5] | Potency [7] | Potency [8] | Potency [9] | Potency [10] | Potency [11] | outcome [13] | Potency [15] | Potency [17] | Potency [18] | outcome [19]
active: Potency [6] 30.6 µM

CN1C(=O)COc2c(C(=O)NC3CN4CCC3CC4)cc(Cl)cc21 (centres undefined)
inactive: Potency [1] | Potency [2] | Potency [3] | Potency [4] | Potency [5] | Potency [6] | Potency [7] | Potency [10] | Potency [11] | outcome [12] | outcome [13] | Potency [14] | Potency [17] | Potency [18] | outcome [19]

N=C(N)[Se]
inactive: Potency [1] | Potency [2] | Potency [3] | Potency [4] | Potency [5] | Potency [6] | Potency [7] | Potency [10] | Potency [11] | outcome [12] | outcome [13] | Potency [14] | Potency [17] | Potency [18] | outcome [19]

ClCC1CO1 (centres undefined)
inactive: Potency [1] | Potency [2] | Potency [3] | Potency [4] | Potency [5] | Potency [6] | Potency [7] | Potency [8] | Potency [9] | Potency [10] | Potency [11] | outcome [12] | outcome [13] | Potency [14] | Potency [15] | activity change, positive = activation [16] -2.49% | Potency [17] | Potency [18] | outcome [19]

COc1ccc(CN2CCNCC2)c(OC)c1OC
inactive: Potency [1] | Potency [2] | Potency [3] | Potency [4] | Potency [5] | Potency [7] | Potency [8] | Potency [9] | Potency [11] | outcome [12] | Potency [14] | Potency [15] | activity change, positive = activation [16] -10% [at 42.5 µM] | Potency [17] | outcome [19]

CCOP(=S)(OCC)Oc1ccc(Cl)cc1Cl
inactive: Potency [1] | Potency [2] | Potency [3] | Potency [4] | Potency [5] | Potency [7] | Potency [10] | Potency [11] | outcome [13] | Potency [17] | Potency [18] | outcome [19]
active: Potency [6] 27.3 µM

O=CCCl
inactive: Potency [1] | Potency [2] | Potency [3] | Potency [4] | Potency [5] | Potency [6] | Potency [7] | Potency [10] | Potency [11] | outcome [12] | outcome [13] | Potency [14] | Potency [17] | outcome [19]

N[C@@H](Cc1ccc(Oc2cc(I)c(O)c(I)c2)c(I)c1)C(=O)O
inactive: Potency [1] | Potency [2] | Potency [3] | Potency [4] | Potency [5] | Potency [6] | Potency [7] | Potency [11] | outcome [12] | Potency [14] | Potency [17] | Potency [18] | outcome [19]

Cc1cccc2sc3nncn3c12
inactive: Potency [1] | Potency [2] | Potency [3] | Potency [4] | Potency [5] | Potency [7] | Potency [10] | Potency [11] | outcome [12] | outcome [13] | Potency [14] | Potency [17] | Potency [18] | outcome [19]

N#CN
inactive: Potency [1] | Potency [2] | Potency [3] | Potency [4] | Potency [5] | Potency [6] | Potency [7] | Potency [11] | outcome [12] | outcome [13] | Potency [14] | Potency [17] | Potency [18] | outcome [19]

C=CCC1(C(C)CC)C(=O)NC(=O)NC1=O (centres undefined)
inactive: Potency [1] | Potency [2] | Potency [3] | Potency [4] | Potency [5] | Potency [6] | Potency [7] | Potency [10] | Potency [11] | outcome [12] | outcome [13] | Potency [14] | Potency [17] | outcome [19]

Cc1cc(OC(=O)N(C)C)nn1C(=O)N(C)C
inactive: Potency [1] | Potency [2] | Potency [3] | Potency [4] | Potency [5] | Potency [6] | Potency [7] | Potency [10] | Potency [11] | outcome [12] | outcome [13] | Potency [14] | Potency [17] | outcome [19]

CCOC(=O)NC(C)(C)Cc1ccc(Cl)cc1
inactive: Potency [1] | Potency [2] | Potency [3] | Potency [4] | Potency [5] | Potency [7] | Potency [10] | Potency [11] | outcome [12] | outcome [13] | Potency [14] | Potency [17] | Potency [18] | outcome [19]

C/C(=N\NC(=O)Nc1cc(F)cc(F)c1)c1ncccc1C(=O)O
inactive: Potency [1] | Potency [2] | Potency [3] | Potency [4] | Potency [5] | Potency [6] | Potency [7] | Potency [10] | Potency [11] | outcome [12] | outcome [13] | Potency [14] | Potency [17] | outcome [19]

CC(C)(C)c1cc(O)ccc1O
inactive: Potency [1] | Potency [3] | Potency [4] | Potency [5] | Potency [7] | Potency [11] | Potency [14] | Potency [17] | outcome [19]
71 µM (active) and inactive: Potency [2]
active: Potency [6] 54.5 µM and 61.1 µM
